Compound activity deposited in PubChem by The Scripps Research Institute Molecular Screening Center.
Sampled rows, rich in hits. Any-hit rate of the full collection: about 2.8%.
Fam108B inh = Fam108B inhibition, counter-screen for RBBP9 inhibitors. recombinant Fam108B, FP-Rh probe fluorescence polarization. inhibition, % at 9.51 µM. 300,000 tested, 0.33% active;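 active = inhibition above the screen mean inhibition plus 3 SD, computed separately per campaign, cut at about 18% in these data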;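 note: inhibitors lower polarization as less probe binds the enzyme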
PAFAH1B3 inh = PAFAH1B3 (human) inhibition | Q15102 | recombinant PAFAH1B3, FP-rhodamine probe, fluorescence polarization | inhibition, % at 3.39 µM | 340,000 tested, 0.28% active;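 active = inhibition above the screen-wide average of all tested compounds plus 3 SD, cut at about 25% in these data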;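 note: 0% = enzyme with DMSO only and 100% = wells lacking PAFAH1B3 protein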
pPAFAH FP inh = pPAFAH (human) enzyme inhibition | Q13093 | recombinant pPAFAH, FP-rhodamine probe fluorescence polarization | inhibition, % at 3.39 µM | 330,000 tested, 1.5% active | AID 463082;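 active = inhibition above the mean inhibition across the screen plus 3 SD, cut at about 25% in these data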;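 note: inhibitors block binding of the rhodamine activity-based probe so polarization drops; 0% = enzyme with DMSO and 100% = wells lacking pPAFAH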
PME-1 inh = blocks human protein phosphatase methylesterase 1 | Q9Y570 | recombinant PME-1, FP-Rh probe fluorescence polarization | inhibition, % at 5.9 µM | 320,000 tested, 0.53% active | AID 2130;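 active = inhibition above the campaign mean of all compounds plus 3 SD, cut at about 26% in these data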;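 note: competitive labeling of PME-1 active site by serine hydrolase directed probe; 0% = PME-1 with DMSO and 100% = wells lacking PME-1 enzyme; inhibitors block probe labeling so polarization falls and inhibition rises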
Target sequence (Q9Y570 whole entry, looked up): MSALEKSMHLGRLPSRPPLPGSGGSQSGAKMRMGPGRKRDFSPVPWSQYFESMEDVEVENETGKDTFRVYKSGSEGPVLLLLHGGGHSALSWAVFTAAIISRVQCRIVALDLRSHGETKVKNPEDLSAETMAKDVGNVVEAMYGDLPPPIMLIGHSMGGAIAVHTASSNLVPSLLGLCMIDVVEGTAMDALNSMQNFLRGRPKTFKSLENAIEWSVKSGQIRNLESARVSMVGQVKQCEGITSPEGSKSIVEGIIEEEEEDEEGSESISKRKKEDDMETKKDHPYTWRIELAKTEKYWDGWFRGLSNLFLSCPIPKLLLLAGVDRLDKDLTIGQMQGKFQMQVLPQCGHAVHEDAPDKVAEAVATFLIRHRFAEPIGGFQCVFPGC
PAFAH1B2 FP inh = blocks human PAF acetylhydrolase 1b catalytic subunit 2 | P68402 | recombinant PAFAH1B2, FP-rhodamine activity probe, fluorescence polarization | inhibition, % at 3.39 µM | 340,000 tested, 1.2% active | AID 492953;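 active = inhibition above the mean of all tested compounds plus 3 SD, cut at about 24% in these data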;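 note: 0% = enzyme with DMSO and 100% = wells lacking PAFAH1B2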
Target sequence (P68402 whole entry, looked up): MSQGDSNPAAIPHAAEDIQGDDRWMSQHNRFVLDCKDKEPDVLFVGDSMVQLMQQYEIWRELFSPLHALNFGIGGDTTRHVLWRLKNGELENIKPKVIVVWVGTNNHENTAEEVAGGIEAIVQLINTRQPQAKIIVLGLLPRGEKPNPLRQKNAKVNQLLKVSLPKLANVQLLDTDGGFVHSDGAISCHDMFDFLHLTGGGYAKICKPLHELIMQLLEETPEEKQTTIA
PAFAH2 inh = inhibitors of human PAFAH2; Q99487; recombinant PAFAH2, FP-rhodamine activity probe, fluorescence polarization; inhibition, % at 3.39 µM; 340,000 tested, 0.99% active; AID 492956;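 active = inhibition above the mean over all tested compounds plus 3 SD, cut at about 30% in these data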;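 note: inhibitors block probe labeling of enzyme so polarization drops; 0% = enzyme with DMSO and 100% = wells lacking PAFAH2 protein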
pPAFAH FP conf = confirmation of human plasma PAF acetylhydrolase (pPAFAH) inhibitors; shares compounds with pPAFAH FP inh; recombinant pPAFAH, FP-Rh probe fluorescence polarization; inhibition, % at 3.39 µM; 2,300 tested, 72% active; AID 463230;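 active = mean inhibition of the triplicate above the hit cutoff set for the earlier primary screen, cut at about 25% in these data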;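 note: 0% = enzyme with DMSO and 100% = wells lacking pPAFAH enzyme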
Active calls of the source: *.

Results for Cc1ccc(S(=O)(=O)/N=C2\C=C(Nc3ccc(O)cc3)C(=O)c3ccccc32)cc1 ?
PAFAH1B3 inh: 61*; pPAFAH FP inh: 38*; PAFAH1B2 FP inh: 27*; PAFAH2 inh: 35*; pPAFAH FP conf: 33*

Results for COCCNC(=O)C(=O)c1cc(C)n(-c2ccc([N+](=O)[O-])cc2)c1C ?
Fam108B inh: -1; PAFAH1B3 inh: 1; pPAFAH FP inh: 36*; PME-1 inh: 2; PAFAH1B2 FP inh: 1; PAFAH2 inh: 1; pPAFAH FP conf: 28*

How did O=C(O)c1ccccc1NS(=O)(=O)c1ccc(NN=Cc2ccc(F)cc2)c([N+](=O)[O-])c1 do in these assays?
PAFAH1B3 inh: 14; pPAFAH FP inh: 58*; PAFAH1B2 FP inh: 14; PAFAH2 inh: 19; pPAFAH FP conf: 77*

Results for CCOC(=O)c1c(NC(=O)c2ccco2)sc2c1CCCC2 ?
Fam108B inh: 1; PAFAH1B3 inh: 1; pPAFAH FP inh: 1; PME-1 inh: -7; PAFAH1B2 FP inh: -1; PAFAH2 inh: -9

What do the screens show for `CCc1nnc(NC(=O)CN2C(=O)N(C)C3(CCCCC3)C2=O)s1`?
PAFAH1B3 inh: 2; pPAFAH FP inh: 1; PME-1 inh: 2; PAFAH1B2 FP inh: 1; PAFAH2 inh: 4

How did O=C(NNC(=O)C1CCN(S(=O)(=O)c2ccc(Cl)cc2)CC1)c1ccc(Cl)cc1 do in these assays?
Fam108B inh: 0; PAFAH1B3 inh: 8; pPAFAH FP inh: -1; PME-1 inh: -1; PAFAH1B2 FP inh: 13; PAFAH2 inh: 5

Results for Cc1ccc(C)c(NS(=O)(=O)c2ccc(OCC(=O)NCc3ccco3)cc2)c1 ?
Fam108B inh: -3; PAFAH1B3 inh: -4; pPAFAH FP inh: 39*; PME-1 inh: -6; PAFAH1B2 FP inh: 7; PAFAH2 inh: 4; pPAFAH FP conf: 22

How did CC(C)c1nnc(NC(=O)CC23CC4CC(CC(C4)C2)C3)s1 do in these assays?
Fam108B inh: -1; PAFAH1B3 inh: 2; pPAFAH FP inh: -4; PME-1 inh: -4; PAFAH1B2 FP inh: 21; PAFAH2 inh: 1

Results for CC(C)(C)c1ccc(-n2ncc3c2CCCC3NC(=O)CCN2CCCO2)cc1 (centres undefined) ?
Fam108B inh: 3; PAFAH1B3 inh: 4; pPAFAH FP inh: 37*; PME-1 inh: -5; PAFAH1B2 FP inh: 5; PAFAH2 inh: 5; pPAFAH FP conf: 18

What do the screens show for `O=C1/C(=C/c2ccco2)SC(=S)N1C1CCS(=O)(=O)C1` (centres undefined)?
Fam108B inh: 4; PAFAH1B3 inh: 9; pPAFAH FP inh: 57*; PME-1 inh: 2; PAFAH1B2 FP inh: -4; PAFAH2 inh: 4; pPAFAH FP conf: 0

Results for COc1cc2nc(CN3CCOCC3)n(CC(=O)N3CCCCCC3)c(=O)c2cc1OC ?
Fam108B inh: -4; PAFAH1B3 inh: 3; pPAFAH FP inh: 56*; PME-1 inh: 4; PAFAH1B2 FP inh: 2; PAFAH2 inh: 2; pPAFAH FP conf: 5

Results for CSc1cccc(NC(=O)CSc2ccc(Cl)cc2)c1 ?
Fam108B inh: -8; PAFAH1B3 inh: 10; pPAFAH FP inh: 5; PME-1 inh: -5; PAFAH1B2 FP inh: 16; PAFAH2 inh: 10

What do the screens show for `COc1ccc(NC(=O)CN(C)CC(=O)N2CC(=O)Nc3ccccc32)cc1`?
PAFAH1B3 inh: 1; pPAFAH FP inh: 0; PAFAH1B2 FP inh: 7; PAFAH2 inh: 8

How did CCN(CC)c1ccc(C2Nc3cccc4cccc(c34)N2)cc1 do in these assays?
Fam108B inh: 9; PAFAH1B3 inh: 13; pPAFAH FP inh: 0; PME-1 inh: 10; PAFAH1B2 FP inh: 6; PAFAH2 inh: 13

What do the screens show for `O=C(CNc1cccc2ccccc12)N/N=C/c1ccc(C(=O)O)cc1`?
Fam108B inh: 11; PAFAH1B3 inh: 16; pPAFAH FP inh: 20; PME-1 inh: 14; PAFAH1B2 FP inh: 1; PAFAH2 inh: 11

How did O=C(O)c1cc(O)c2c(c1)C(=O)c1cccc(O)c1C2=O do in these assays?
Fam108B inh: 12; PAFAH1B3 inh: 13; pPAFAH FP inh: 36*; PME-1 inh: 5; PAFAH1B2 FP inh: 14; PAFAH2 inh: 34*; pPAFAH FP conf: 15

Results for O=C(CNC(c1ccccc1)c1ccccc1)Nc1c(F)cccc1F ?
Fam108B inh: 3; PAFAH1B3 inh: 13; pPAFAH FP inh: 89*; PME-1 inh: -7; PAFAH1B2 FP inh: 5; PAFAH2 inh: 4; pPAFAH FP conf: 10

How did Cc1cc(N/N=C/c2ccc3c(c2)OCO3)nc2ccccc12 do in these assays?
Fam108B inh: 4; PAFAH1B3 inh: -3; pPAFAH FP inh: -1; PME-1 inh: -11; PAFAH1B2 FP inh: 0; PAFAH2 inh: 1

What do the screens show for `COc1ccc(OC)c(CN2CCCC(C(=O)c3ccccc3SC)C2)c1` (centres undefined)?
Fam108B inh: 6; PAFAH1B3 inh: 4; pPAFAH FP inh: 58*; PME-1 inh: 0; PAFAH1B2 FP inh: 1; PAFAH2 inh: 1; pPAFAH FP conf: 5

Results for COc1ccc(Oc2coc3cc(OC(=O)c4cccs4)ccc3c2=O)cc1 ?
Fam108B inh: -11; PAFAH1B3 inh: 3; pPAFAH FP inh: 1; PME-1 inh: -1; PAFAH1B2 FP inh: 6; PAFAH2 inh: 7

How did O=c1nc2s/c(=C\c3ccco3)c(=O)n2nc1Cc1ccc(F)cc1 do in these assays?
Fam108B inh: 3; PAFAH1B3 inh: 8; pPAFAH FP inh: 40*; PME-1 inh: -4; PAFAH1B2 FP inh: 0; PAFAH2 inh: 4; pPAFAH FP conf: 19

Results for N#CCCN(NC1=NS(=O)(=O)c2ccccc21)C(=O)c1ccccc1Br ?
Fam108B inh: 0; PAFAH1B3 inh: 3; pPAFAH FP inh: 50*; PME-1 inh: -6; PAFAH1B2 FP inh: 6; PAFAH2 inh: -3; pPAFAH FP conf: 3

What do the screens show for `CCn1c(=O)c(=O)[nH]c2c(=O)oc3ccc(S(=O)(=O)Nc4ccccc4)cc3c21`?
Fam108B inh: 0; PAFAH1B3 inh: 8; pPAFAH FP inh: 3; PME-1 inh: -2; PAFAH1B2 FP inh: 4; PAFAH2 inh: 16

Results for Cc1cc(C)cc(N=Cc2ccc([N+](=O)[O-])s2)c1 ?
Fam108B inh: 7; PAFAH1B3 inh: 21; pPAFAH FP inh: 4; PME-1 inh: 3; PAFAH1B2 FP inh: 5; PAFAH2 inh: 15

Results for CCc1cc(=O)oc2cc(C)c(CN3CCCCC3)c(O)c12 ?
Fam108B inh: 1; PAFAH1B3 inh: 4; pPAFAH FP inh: 47*; PME-1 inh: 2; PAFAH1B2 FP inh: 0; PAFAH2 inh: 5; pPAFAH FP conf: 9

How did Clc1ccc(N=C2SCC3CCCCN23)cc1 (centres undefined) do in these assays?
Fam108B inh: 1; PAFAH1B3 inh: -4; pPAFAH FP inh: 1; PME-1 inh: -1; PAFAH1B2 FP inh: 1; PAFAH2 inh: 5

Results for O=C1NC(=O)c2cc(Oc3ccc([N+](=O)[O-])cc3)ccc21 ?
Fam108B inh: -1; PAFAH1B3 inh: 5; pPAFAH FP inh: 3; PME-1 inh: 0; PAFAH1B2 FP inh: 7; PAFAH2 inh: 4
